Measured values: PubChem BioAssay AID485346 (Sanford-Burnham Center for Chemical Genomics, 2010)
About 10,000 (3%) of roughly 330,000 compounds were called active. The entries come from a sample that favours actives as a whole. A number with no mark means an inactive call.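 How the source made its calls: active means inhibition of at least 50% at 8 µM in the primary screen; inactive means the rest.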

Target: Protein Mdm4 (Homo sapiens) + E3 ubiquitin-protein ligase Mdm2 (Homo sapiens) (UniProt O15151+Q00987)
Sequence (O15151 whole entry, looked up): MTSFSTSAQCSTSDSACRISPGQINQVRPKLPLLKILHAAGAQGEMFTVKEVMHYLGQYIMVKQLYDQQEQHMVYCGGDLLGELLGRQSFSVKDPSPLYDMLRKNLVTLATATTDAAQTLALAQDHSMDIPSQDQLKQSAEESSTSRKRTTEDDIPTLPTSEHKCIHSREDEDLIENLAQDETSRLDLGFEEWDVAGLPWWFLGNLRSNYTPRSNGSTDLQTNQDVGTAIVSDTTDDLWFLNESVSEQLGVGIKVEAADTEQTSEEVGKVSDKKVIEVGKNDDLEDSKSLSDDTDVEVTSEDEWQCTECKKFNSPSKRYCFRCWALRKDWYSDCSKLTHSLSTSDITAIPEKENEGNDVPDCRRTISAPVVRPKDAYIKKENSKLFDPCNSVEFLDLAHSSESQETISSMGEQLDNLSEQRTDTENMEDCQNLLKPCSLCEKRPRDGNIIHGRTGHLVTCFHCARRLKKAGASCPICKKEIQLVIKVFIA
Sequence (Q00987 whole entry, looked up): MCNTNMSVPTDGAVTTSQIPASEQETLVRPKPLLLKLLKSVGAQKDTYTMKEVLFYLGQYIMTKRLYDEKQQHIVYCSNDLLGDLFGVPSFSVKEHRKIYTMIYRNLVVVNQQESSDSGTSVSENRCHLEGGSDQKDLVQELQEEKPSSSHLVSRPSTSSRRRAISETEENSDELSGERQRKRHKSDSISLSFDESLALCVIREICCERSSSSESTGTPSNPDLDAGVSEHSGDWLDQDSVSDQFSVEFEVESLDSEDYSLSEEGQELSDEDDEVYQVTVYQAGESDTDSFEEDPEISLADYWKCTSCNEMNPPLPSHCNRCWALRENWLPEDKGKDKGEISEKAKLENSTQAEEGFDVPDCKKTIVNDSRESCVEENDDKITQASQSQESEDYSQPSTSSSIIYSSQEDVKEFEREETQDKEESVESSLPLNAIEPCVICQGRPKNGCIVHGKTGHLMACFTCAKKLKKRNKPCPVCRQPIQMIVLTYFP
Test: inhibitors of human Mdm2-MdmX association, primary screen, cell-based, luminescence, split luciferase, SaOS-2, uHTS (AID 485346)
Conditions: SaOS-2 split-luciferase Mdm2/MdmX complementation, at 8 µM, hits give high values

SMILES	inhibition
Cc1cccc(C)c1NC(=O)CSc1ccc([N+](=O)[O-])cn1	7.43%
CC(C)C[C@@H](CO)N1CCN(Cc2ccc(O)cc2)CCC1=O	-30.6%
N#Cc1nc(-c2cccc3ccccc23)oc1N	23%
Cc1cc(C)nc(SCC(=O)c2ccc(Cl)cc2)n1	9.88%
COC(=O)c1cc(OCC(=O)NC2CCCc3ccccc32)cc(C(=O)OC)c1 (centres undefined)	1.41%
Cc1nc2c(C(=O)NCc3cccs3)cnn2c(C)c1Cc1ccc(F)cc1	5.96%
C=CCOc1ccc(C(=O)Nc2ccccc2C(=O)N2CCCC2)cc1	2.51%
O=C(C[C@H]1C[C@H](C(=O)N2CCOCC2)[C@@]2(CCC3CCCC3)c3[nH]c4ccc(Cl)cc4c3CCN2C1=O)NCc1ccco1	49.9%
CCOC(=O)N1CCN(C(=O)c2ccc3c(c2)N(Cc2ccc(C)cc2)CCS3)CC1	6.09%
CCOc1ccc(N/C=C/C(=O)c2ccccc2)cc1	-143%
N#Cc1cccc(CSc2ncnc(N)n2)c1	7.81%
COc1cc(C(=O)Nc2cc(C(F)(F)F)ccc2N2CCOCC2)ccc1O	15.4%
CCCc1nc2c(c(=O)c3ccccc3n2C)c(=O)n1C1CCCCCC1	76.1% (active)
Cc1cc(=O)oc2cc(OCC3CC(c4ccccc4Cl)=NO3)ccc12 (centres undefined)	63.9% (active)
COc1ccc(CNC(=O)c2cc3c(=O)n4ccccc4nc3n(CC3CCCO3)c2=N)cc1 (centres undefined)	22.4%
Cc1n[nH]c(C)c1S(=O)(=O)N1CCCC(C(=O)Nc2ccc(Br)cc2)C1 (centres undefined)	18.8%
Fc1ccc(-c2ccc(CNCc3ccccn3)o2)cc1Cl	1.76%
COC(=O)c1cc(OC)ccc1-c1ccc(OC)cc1	21.1%
COc1cc2c(cc1NC(=O)COC(=O)/C=C/c1ccccc1)oc1ccccc12	51.9% (active)
O=C(COC(=O)c1ccccc1Cl)NC1CCCCCCC1	4.18%
COc1ccc(NS(=O)(=O)c2ccc(NC(=S)NC(=O)/C=C/c3ccc(C)cc3)cc2)nn1	-0.635%
COc1cc(Cl)c(C)cc1NC(=O)[C@@H]1CCCN1C(=O)c1cccs1	6.14%
C[C@@H]1C[C@@H]2O[C@H]2/C=C\C=C\C(=O)Cc2c(Cl)c(O)cc(O)c2C(=O)O1	79.3% (active)
COc1ccc(C2CC(=O)Oc3ccc(C(C)(C)C)cc32)cc1 (centres undefined)	21.6%

SMILES	inhibition
CCOc1ccccc1C(=O)NC1CC2CCCC(C1)N2Cc1ccccc1 (centres undefined)	-3.94%
S=C(NCc1cccnc1)Nc1ccc(Cl)cc1Cl	4.36%
O=C(CSc1nnc(CNC(=O)c2ccc(F)cc2)o1)Nc1ccc2c(c1)OCO2	5.86%
CCCn1c(N)c(C(=O)CSc2nnc3n2CCCCC3)c(=O)[nH]c1=O	2.64%
CCOC(=O)N1CCN(C(=O)C(=O)Nc2sc3c(c2C#N)CC(C)(C)OC3)CC1	13.5%
CCOC(=O)c1ccc(NC(=O)c2c(N)n(C)c(=O)[nH]c2=O)cc1	5.07%
CN1CCN(c2ccc(S(=O)(=O)N3CCCCC3)cc2NC(=O)Cc2ccccc2F)CC1	9.14%
COCc1cc(=O)[nH]c(SC)n1	5.54%
O=C1CSC(c2ccc(Cl)cc2)N1 (centres undefined)	-16.7%
COc1cccc(NC(=O)N2CCC(NC(=O)C(Cc3cccc(C)c3)NC(C)=O)CC2)c1 (centres undefined)	2.34%
Nc1nonc1-n1nnc(C(=O)N/N=C\c2ccncc2)c1CN1CCCCC1	3.58%
COc1cc(NC(=O)c2cncc(-c3ccc(C#N)cc3)c2)cc(C(=O)Nc2cccc(C(F)(F)F)c2)c1	59.6% (active)
O=C(Nc1ccccn1)C1CCN(S(=O)(=O)c2ccccc2)CC1	-12.4%
CCN1CCN(c2nc(Nc3cc(OC)ccc3OC)nc(Nc3cc(OC)ccc3OC)n2)CC1	56.2% (active)
N#Cc1c(N)nc2c3c(sc(=N)c2c1N)NC(=O)CC3c1ccccc1Cl (centres undefined)	68.7% (active)
CN(C)c1ccc(C=C2C(=O)OC3(CCCC3)OC2=O)cc1	-3.25%
Cc1ccc(C(=O)Nc2sc(Cc3ccc4c(c3)OCO4)c(C)c2C(N)=O)cc1	75.3% (active)
Cc1ccc2[nH]c(=O)c(CN(CCCN(C)C)C(=O)Nc3cccc(Cl)c3)cc2c1	66.9% (active)
CCOc1cc(NC(=S)NCc2ccco2)c(OCC)cc1NC(=O)c1ccco1	9.15%
CCn1cc(CN2CCC(C(=O)Nc3cccc(-c4cccc(Cl)c4)c3)CC2)c(C)n1	86.6% (active)
CN(Cc1ccccc1)CC(O)COc1ccc(CNCc2cc3ccccc3s2)cc1 (centres undefined)	51.9% (active)
Fc1ccc(N2N=C(c3cccs3)CC2c2ccco2)c(F)c1 (centres undefined)	2.13%
CC1C(=O)C(C)C(c2ccc(O)cc2)NC1c1ccc(O)cc1 (centres undefined)	-1.09%
COc1ccc(N(C(=O)c2snc(C(N)=O)c2N)C(C(=O)NC2CCCC2)c2ccco2)cc1OC (centres undefined)	22.9%

SMILES	inhibition
CC(Sc1ccccc1F)C(=O)Nc1cccc(S(=O)(=O)N2CCOCC2)c1 (centres undefined)	8.39%
CC1=CC(C)(C)Nc2ccc(OC(=O)CN3C(=O)C4CCCCC4C3=O)cc21 (centres undefined)	54% (active)
CC(C)CCN1CCC(C)(NC(=O)c2ccccc2)C1=O (centres undefined)	-21.2%
CC1CCN(C(=O)c2ccc3c(c2)NC(=O)CN3)CC1	13%
CCCCC(c1nnnn1CS(=O)(=O)c1ccc(C)cc1)N1CCC(C(N)=O)CC1 (centres undefined)	20%
Cc1cc(NC(=O)CSc2nc(C(C)C)nc3sc4c(c23)CCC(C)C4)no1 (centres undefined)	48.9%
Cn1c(N)c(C(=O)COC(=O)/C=C/c2cccc(C(F)(F)F)c2)c(=O)n(C)c1=O	21.9%
CNC[C@@H]1Oc2c(NS(C)(=O)=O)cccc2C(=O)N([C@@H](C)CO)C[C@H]1C	-13.4%
O=C(Nc1nnc(-c2ccccc2F)s1)c1ccccc1F	54.1% (active)
C=CCN(CC=C)S(=O)(=O)c1ccc(C(=O)Nc2sc3c(c2C(N)=O)CCCCC3)cc1	92.8% (active)
CCOC(=O)C1(CCOc2ccccc2)CCN(Cc2cc(OC)c(O)cc2Cl)CC1	28.9%
CC(Nc1nc(C(F)(F)F)nc2ccccc12)c1cccs1 (centres undefined)	69.6% (active)
C=CCOC(=O)C1=C[C@H](c2ccc(Br)cc2)C[C@H](OCCCCO)O1	25.6%
Cc1ccc(NNC(=O)C2CCC2)cc1C	-2.12%
CC[C@]1(O)C[C@@H]2CN(CCc3c([nH]c4ccccc34)[C@@](C(=O)OC)(c3cc4c(cc3OC)N(C)[C@H]3[C@@](O)(C(=O)OC)[C@H](OC(C)=O)[C@]5(CC)C=CCN6CC[C@]43[C@@H]65)C2)C1	85.9% (active)
NC(=O)COc1ccccc1C(=O)NC12CC3CC(CC(C3)C1)C2	3.86%
CCC(C)c1ccccc1NC(=O)CN(C)CC(=O)Nc1ccccc1SC (centres undefined)	9.56%
NC(=S)N/N=C/c1coc2cc(Cl)ccc2c1=O	-1.23%
CCOC(=O)C1CCN(C(=O)C2CCN(S(=O)(=O)CC)CC2)CC1	12.2%
CCN(CC(=O)NCc1ccc(F)cc1)S(=O)(=O)c1ccc(Cl)s1	-3.24%
CCOCCCNC(=O)C(NC(=O)c1ccc(=O)[nH]c1)c1ccc(Cl)cc1 (centres undefined)	-20.6%
O=C(O)c1ccccc1CSc1nc2ccccc2s1	-21.2%
CCOC(=O)c1c(-c2ccc(-c3ccccc3)cc2)csc1NC(=O)CCC(=O)O	9.19%
Cn1c(N)cc(-c2ccc(F)cc2)c(C#N)c1=O	14%

SMILES	inhibition
CCOc1ccc(CN2CCN(Cc3c[nH]c4ccccc34)CC2)cc1	20.2%
CN(C)c1ccc(/C=C/C(=O)c2ccc(C(C)(C)C)cc2)cc1[N+](=O)[O-]	30.9%
O=C(Nc1ccccc1Cc1ccccc1)c1ccc2c(c1)SC1=NS(=O)(=O)CCN12	20.2%
CC(C)(C)OC(=O)NNc1c2ccccc2nc2ccccc12	95.7% (active)
COc1cc(NS(=O)(=O)c2ccc(NC(=O)c3ccc(S(=O)(=O)N4CCCCC4)cc3)cc2)ncn1	13.5%
COc1ccc(CNS(=O)(=O)c2cc3c4c(c2)CCN4C(=O)CC3)cc1	-14.5%
CCOC(=O)c1c(-c2ccc(C)cc2)csc1/N=C(\C)C1=C(O)c2ccccc2C1=O	63.4% (active)
COC(=O)Cn1nc(-c2ccccc2)c2cc(Cl)ccc21	10.1%
OCC[C@H]1C[C@@H](O)[C@H](O)[C@]2(OCCCc3ccccc32)O1	8.75%
CN(C)CCn1c2c(c(SCC(=O)Nc3ccccc3C(F)(F)F)nc1=O)CCCC2	18.8%
CCSc1nsc(NC(=O)Nc2cccc(C(C)=O)c2)n1	62.3% (active)
O=C(Nc1ccc(Br)cc1)c1cccc(NC(=O)C2C3CC4OC(=O)C2C4C3)c1 (centres undefined)	8.16%
Cc1cccc(NC(=S)NCCN(C2CCCCC2)C2CCCC2)c1	44.3%
CC(Oc1ccccc1)C(=O)NN1Cc2ccccc2C1=N (centres undefined)	16.1%
O=C(/C=C/c1ccccc1[N+](=O)[O-])OCC(=O)N1CCCC1	15%
Cc1ccc(/C=C/C(=O)O)cc1S(=O)(=O)N1CCC(Cc2ccccc2)CC1	-1.19%
CCOC(=O)N1CCC(N2Cc3cccc(C(=O)Nc4c(C)cccc4CC)c3C2=O)CC1	12.5%
COc1ccc(CCNC(=O)CSc2nc(C)nc3c2oc2ccccc23)cc1OC	-0.689%
COc1ccc(N(C(=O)c2snc(C(N)=O)c2N)C(C(=O)NC2CCCC2)c2ccc(C)o2)c(OC)c1 (centres undefined)	8.7%
O=C(CSc1nc2ccc(Nc3nc(N4CCOCC4)nc(N4CCOCC4)n3)cc2s1)NCc1ccco1	20.3%
COc1ccc(-c2nc3n(c(=O)c2C#N)CCS3)c(OC)c1	1.98%
N#C/C(=C\c1ccccc1)c1n[nH]c(Cn2cncn2)n1	-1.38%
